Screens as filed in PubChem BioAssay.
BH1578 lux ind = inducers of Vibrio cholerae quorum light production without autoinducers, primary screen, BH1578 luxS cqsA deficient, single point. activation, % at 18.7 µM. V. cholerae BH1578 lux reporter, luminescence, 6 h. 350,000 tested, 0.16% active. AID 588436, 2011; in the data active = activation mostly above about 9.7%, no sharp cut-off
BioA inh = M. tuberculosis BioA enzyme inhibitors, primary screen, biochemical, plate reader, single point, HTS; 360,000 tested, 0.096% active; inhibition, % at 9.99 µM; purified M. tuberculosis BioA enzyme; 7,8-diaminopelargonic acid synthase BioA (Mycobacterium tuberculosis); in the data active = inhibition above about 40%
PfHsp40 yeast = rescue of yeast from PfHsp40 toxicity, primary screen, S. cerevisiae, ATP luminescence | S. cerevisiae expressing PfHsp40, growth rescue | growth rescue, % at 12.5 µM | 340,000 tested, 0.68% active | AID 504582, 2011; in the data active = growth rescue above about 28%, passing the limit was not always enough;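 also: yeast W303a lacking pdr1 and pdr3 grown in galactose medium; growth measured after three days at 30 °C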
TcdB GH inh = TcdB glycohydrolase inhibitors, primary screen, biochemical, single point, plate reader; Toxin B (Clostridioides difficile), P18177; TcdB glycohydrolase enzymatic assay; inhibition, % at 9.99 µM; 350,000 tested, 0.24% active; in the data active = inhibition above about 10%
Yp Topo-I inh = Yersinia pestis topoisomerase I inhibitors, primary screen, biochemical, cleavage product accumulation, plate reader, single point | DNA topoisomerase I (Yersinia pestis CO92) | Y. pestis Topo-I cleavage product accumulation | activity, % at 10 µM | 360,000 tested, 0.064% active | AID 504884, 2011; in the data active = activity above about 50%, passing the limit was not always enough
VHR inh abs = VHR1 phosphatase inhibitors, primary screen, biochemical, absorbance, uHTS; recombinant VHR phosphatase, pNPP absorbance; inhibition, % at 13.3 µM; 290,000 tested, 0.52% active; AID 1654, 2009; in the data active = inhibition above about 50%
* marks the source's active call; other numbers are inactive results; i = inactive; nt = no result shown. In the library only some 1.2% were active in any assay of this set; here they are far more common.

SMILES	BH1578 lux ind	BioA inh	PfHsp40 yeast	TcdB GH inh	Yp Topo-I inh	VHR inh abs
N#CC(c1ccc(Cl)cc1)c1nc2ccccc2nc1C(F)(F)F (stereo not drawn)	i	-1	53*	nt	2	4
O=C1Nc2ccccc2C1(c1ccccc1)c1ccccc1	i	0	0	nt	-12	17
COc1cccc(/C=C2\SC(=S)N(NS(=O)(=O)c3ccccc3)C2=O)c1OC	i	1	11	2	2	27
S=C(NCCCCc1ccccc1)NCc1ccccc1	i	1	55*	0	13	4
CC1CCN(C(=O)C2CCC(CNc3c(N4CCCCC4)c(=O)c3=O)CC2)CC1 (stereo not drawn)	3	nt	-1	1	3	19
C/C=C/C(=O)OCC(=O)Nc1c(Cl)cccc1Cl	-5	nt	-2	nt	-4	6
COC(=O)C1=C(c2ccc(Cl)c(C(F)(F)F)c2)C[C@@H]2CC[C@H]1N2C(=O)NCCCOC(C)C	3	3	2	nt	14	nt
O=C(O)c1ccccc1	0	-2	-2	0	-3	nt
CCOC(=O)c1ccc(NCCOC)c([N+](=O)[O-])c1	i	-3	1	1	-1	7
O=c1[nH]c(-c2ccccc2)cs1	0	1	0	0	-2	-5
Cn1ccnc1CN1CCN(C(=O)c2cc(COc3ccc(F)c(F)c3)on2)CC1	1	-1	0	1	1	10
O=C(O)c1cc(S(=O)(=O)N2CCCCC2)ccc1N1CCCC1	i	2	0	1	0	nt
COc1cccc(NC(=O)CN2CCN(CC(=O)Nc3ccc(F)cc3)CC2)c1	i	1	1	1	-6	-11
COc1ccc(-c2cc(CCCC(=O)N3CCN(c4ccc(OC)cc4)CC3)no2)cc1	-2	0	1	0	6	25
Nc1ccc(Nc2ccccc2)c(S(=O)(=O)O)c1	-4	3	41*	-3	4	10
C[C@H](CO)N1C[C@H](C)[C@H](CN(C)C(=O)c2cccc(F)c2)Oc2ncc(C3=CCCCC3)cc2C1=O	nt	-1	nt	0	nt	nt
CC(=O)C1=CCC(c2ccc(C)cc2)N(S(=O)(=O)c2ccc(C)cc2)C1 (stereo not drawn)	nt	-2	nt	12*	nt	nt
CC(C)(C)N(Cc1ccccc1)C(=O)COC(=O)CNS(=O)(=O)c1ccc2ccccc2c1	0	0	1	-1	4	nt
CC1(C)CC(=O)C=C(c2ccc(COC(=O)/C=C/c3ccccc3)cc2)C1=O	i	0	nt	0	56*	nt
Cc1ccc(CNCCCn2cnc(C(=O)Nc3ccc(C)c(C)c3)n2)o1	-1	-1	0	14*	8	nt
O=C(Nc1ccccn1)c1ccc(Br)s1	1	-2	1	1	-3	55*
COc1cccc(C(=O)NCCS(=O)(=O)N(C)C2CCCCC2)c1	4	0	0	2	10	nt
c1ccc2c(c1)oc1c(NCCCn3ccnc3)ncnc12	i	13	2	nt	0	55*
O=c1c(O[C@@H]2O[C@H](CO)C(O)C2O)c(-c2ccc(O)c(O)c2)oc2cc(O)cc(O)c12 (stereo partly drawn)	i	-1	1	nt	-3	nt
CCN(CC)CCNc1cccc2sc3ccccc3c(=O)c12	0	-1	nt	2	-5	nt
SMILES	BH1578 lux ind	BioA inh	PfHsp40 yeast	TcdB GH inh	Yp Topo-I inh	VHR inh abs
COc1ccc2oc(C(=O)N(C)CCOc3ccc(Cl)cc3)c(C)c2c1	-1	0	7	1	40	-4
CCOc1ccc(C(=O)/C=C/Nc2ccc(S(=O)(=O)Nc3cc(C)nc(C)n3)cc2)cc1	nt	nt	nt	0	nt	50*
Cc1c(C2(O)CCCCC2)[nH]c2ccc(C(F)(F)F)cc12	i	3	287*	2	-4	nt
O=C(NCc1ccccc1)C1COc2ccccc2O1 (stereo not drawn)	i	8	1	nt	-2	-9
CC(=O)Nc1ccc(Nc2cc(C(C)C)nc3c(-c4ccccc4)c(C)nn23)cc1	-3	nt	97*	1	25	-6
Cc1oc2c(c1C(=O)c1ccccc1)C(=O)C(=O)c1ccccc1-2	i	-1	97*	nt	-22	42
CCOC(=O)CNC(=O)c1cc(-c2ccccn2)nc2c(C)c(Cl)ccc12	i	nt	5	-1	19	53*
N#Cc1ccc(-c2nc3cc(Cl)ccc3c(=O)n2O)cc1	i	1	136*	2	1	5
C=CCNc1nc(C(=O)OCC(=O)c2ccccc2)cs1	0	-3	1	0	8	-11
CC(=O)c1c(C)[nH]c(C(=O)OCc2ccc([N+](=O)[O-])cc2)c1C	0	0	-1	1	0	52*
NNC(=O)C(=O)Nc1ccc(O)cc1	-1	nt	0	10	-6	-30
COc1ccc(N2CCN(C(=O)c3ccc(C)cc3)CC2)c([N+](=O)[O-])c1	0	nt	33*	nt	10	-8
Cc1ccc2c(c1C)-c1c(ccc(C)c1C)C(=O)C2=O	-6	nt	171*	1	6	nt
CC(C)CCC1(CCNC(C)c2cccs2)CCOC(C)(C)C1 (stereo not drawn)	2	2	1	0	15	23
O=C(Nc1nnc(-c2ccco2)o1)C1CCCCC1	0	1	0	1	1	-8
Oc1cccc2ccc(Nc3ccccn3)nc12	0	-1	240*	nt	-11	2
COc1ccc(N(CC(=O)N/N=C/c2cccnc2)S(=O)(=O)c2ccccc2)c(OC)c1	i	13	-1	0	18	53*
O=C(NCc1ccccc1)C1=C[C@@H](C2CC2)C[C@@H](OCc2ccc(CO)cc2)O1	0	3	55*	0	27	12
Cc1cccc(C(=O)OCC(=O)c2ccc3c(c2)NC(=O)CO3)c1	-1	nt	2	1	-6	nt
Cc1cccc(N(C)S(=O)(=O)c2c(C)[nH]c(C)c2C(=O)N2CCCC2)c1	i	2	0	2	2	54*
CCC(=O)Nc1ccc2c(c1)OC[C@H](C)N(C(=O)NC(C)C)C[C@@H](C)[C@@H](OC)CN(C)C2=O	nt	-5	nt	11*	nt	nt
O=C(NC1CCCCC1)C(c1ccc(Cl)cc1)N(C(=O)c1ccccn1)c1cccnc1 (stereo not drawn)	nt	nt	nt	nt	nt	57*
O=C(O)c1ccc(N/N=C/C2=Cc3ccccc3OC2)cc1	i	0	179*	0	4	4
O=C(O)C1CCC(CN(Cc2cccc(Br)c2)C(=S)Nc2ccccc2F)CC1 (stereo not drawn)	0	2	0	12*	9	21
